Screening results from PubChem BioAssay.
tim23-1 inh: growth inhibitors of tim23-1 mutant yeast. inhibition, % at 20 µM. AID 463212. S. cerevisiae tim23-1 growth, BacTiter-Glo luminescence, 24 h. 1.3% of 330,000 active;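 active = growth inhibition of the mutant yeast at or above 50%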;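 also: temperature-sensitive mutant grown at 25 °C; plate controls were DMSO-treated mutant yeast for no effect and medium wells lacking yeast for full effect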
PfHsp90 yeast 2: inhibits growth of yeast expressing Plasmodium falciparum Hsp90; S. cerevisiae expressing PfHsp90, BacTiter-Glo ATP, 48 h; yeast lacking PDR1 and PDR3 efflux regulators; inhibition, % at 9.4 µM; 0.32% of 310,000 active;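 active = every replicate shows inhibition above about 80%, whatever the replicate mean, limit read from the data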;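 also: 0% = DMSO neutral controls and 100% = 20 µM radicicol positive controls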
tim10-1 inh: inhibits growth of tim10-1 mutant yeast; S. cerevisiae tim10-1 ts strain growth, BacTiter-Glo, 24 h; inhibition, % at 20 µM; 2.2% of 330,000 active;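 active = inhibition of at least 40%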;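 also: mutant grown at 25 °C; 0% = DMSO wells with yeast and 100% = wells holding no yeast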
TIM10 inh: TIM10 yeast growth inhibition | inhibition, % at 10 µM | S. cerevisiae TIM10 strain growth, BacTiter-Glo luminescence, 24 h | 1.4% of 330,000 active;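 active = inhibition of 40% or more at the single tested concentration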;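 also: wild-type TIM10 isogenic control strain grown at permissive 25 °C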
SKKanGAS inh: SKKanGAS growth inhibition | S. pyogenes SKKanGAS, kanamycin growth, BacTiter-Glo, 6 h | AID 1662 | inhibition, % at 7.5 µM | 1.3% of 300,000 active;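 active = mean replicate score, as percent of positive control median, at least 50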;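 also: strain carries kanamycin resistance gene driven by streptokinase promoter and grows in 40 µg/ml kanamycin; loss of luminescence reflects streptokinase promoter inhibition or plain growth inhibition; 0% = median of DMSO wells and 100% = positive control at its reference dose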
NALP1 inh: blocks the NALP1 inflammasome reconstituted in yeast. S. cerevisiae NALP1/ASC/caspase-1 growth, X-gal OD620, 72 h. inhibition, % at 10 µM. 0.61% of 280,000 active. AID 2071; in the data active = inhibition mostly above about 24%, no sharp cut-off; inactive = mostly below about 32%
Active calls of the source: *; x = no result shown. Compounds with a hit are over-represented: about 4.8% of the library has one in this group of screens.

SMILES	tim23-1 inh	PfHsp90 yeast 2	tim10-1 inh	TIM10 inh	SKKanGAS inh	NALP1 inh
CN(CC(=O)O/N=C(\N)c1ccccn1)S(=O)(=O)c1ccccc1	-4	-24	26	0	-11	0
CCCCCCCC(=O)NNC(=O)c1c(O)c2ccccc2n(CC)c1=O	17	7	-20	-18	99*	3
O=C(CSc1nnnn1-c1ccccc1)Nc1ncc(Cc2ccccc2Cl)s1	3	-7	9	17	-18	20
O=C(CSc1ncc(C(F)(F)F)cc1Cl)N1CCN(S(=O)(=O)c2ccccc2)CC1	12	7	23	2	-2	23
Cc1nc(Nc2cnc(/C=C/c3cc(C(=O)Nc4cccc(C(F)(F)F)c4)ccc3C)cn2)cc(N2CCNCC2)n1	24	x	35	7	72*	22
CC(=NNC(=S)Nc1cccc(C)c1)c1ccccn1	x	112*	x	x	x	x
COc1cccc(Cn2nnc(C(=O)Nc3cc(Cl)ccc3OC)c2N)c1	24	-21	11	15	-13	40*
Cc1cc(Br)ccc1OCCNCc1ccccc1	-1	8	10	12	11	29*
COC(=O)c1ccsc1NC(=O)CCc1ccccc1	27	-23	12	-3	6	35
C/C(=N\NC(=O)c1ccc(Cl)c(Cl)c1)c1ccc(Br)s1	-10	-6	10	6	88*	30
N#Cc1cccc2cnccc12	13	8	6	3	-2	14
Cc1[nH]c2ccccc2c1C(=O)/C=C/c1ccccc1Cl	19	8	-5	31	-15	7
O=C(CCCN1C(=O)/C(=C\c2cccs2)SC1=S)Nc1cc([N+](=O)[O-])ccc1O	3	2	-9	-16	73*	0
Cc1ccc(NC(=O)c2cc(-c3ccc(C)c(C)c3O)n[nH]2)cc1C	-17	-16	-34	-19	-1	5
CCCCNC(=O)NC1(C(F)(F)F)Oc2ccccc2O1	19	-28	8	11	1	37*
CCOC(=O)C1=C(C)N=c2s/c(=C\c3ccc(O)c([N+](=O)[O-])c3)c(=O)n2C1c1ccccc1OC (stereo not drawn)	30	-27	7	13	58*	-24
Clc1ccc(-c2cnc(Oc3ccccc3)nc2)cc1	16	15	15	10	5	39*
Nc1nc(-c2ccccc2)nn1C(=O)Cc1ccccc1	27	-8	21	0	1	4
CC(C)OC(=O)c1ccc(NCc2cc(O)ccc2O)cc1	x	87*	x	x	x	x
C=CCOc1ccccc1CNCCNC(=O)c1nonc1N	17	21	-6	1	10	2
Cc1nn2c(-c3ccccc3)nnc2c2ccccc12	35	x	27	32	x	5
COc1cccc(-c2coc3c(C)c4oc(=O)c(CCC(=O)O)c(C)c4cc23)c1	12	-35	0	14	51*	13
CCOc1ccc(Cl)cc1S(=O)(=O)N1CCC(C(=O)NCc2ccccn2)CC1	-1	23	4	-14	3	16
Cc1cc(C)cc(NC(=O)CSc2nc3[nH]ncc3c(=O)[nH]2)c1	-2	-9	13	2	-5	30
O=C(Cc1ccccc1)NNC(=S)NC(=O)c1cccs1	-19	x	24	8	79*	-4
SMILES	tim23-1 inh	PfHsp90 yeast 2	tim10-1 inh	TIM10 inh	SKKanGAS inh	NALP1 inh
Cc1cc(C(=O)OCC(=O)N2CCOCC2)ccc1[N+](=O)[O-]	-4	14	-8	-4	3	-17
CCCCCCCCCCCCN1[C@@H](CC(=O)OC)c2cc(F)cc(F)c2S1(=O)=O	1	x	0	2	3	x
O=C(Nc1ccc(NC(=O)c2ccco2)cc1)c1ccco1	46	3	-22	19	-1	3
COc1ccc(C(=O)C2CCCN(Cc3c[nH]c4ccccc34)C2)c(OC)c1 (stereo not drawn)	5	1	22	0	-6	28*
Clc1ccc(-c2cc3ccccc3nc2N2CCCC2)cc1	26	x	7	11	69*	29
CCOC(=O)N1CCN(Cc2nc(-c3cccc(Cl)c3)no2)CC1	13	x	32	-24	4	-7
CCCc1nc2ccccc2c(=O)n1/N=C/c1c(C)[nH]n(-c2ccc(C)cc2)c1=O	17	42	22	7	97*	14
O=C1C(Cl)=C(NCCc2ccccc2)C(=O)c2ccccc21	x	116*	x	x	x	x
CSc1ccc(CN2CCC(CO)(Cc3ccc(Cl)cc3)CC2)cc1	10	0	-43	-26	-3	28*
Cc1ccc(C(=O)NC(=S)NNC(=O)COc2ccccc2C)cc1	-10	x	7	-6	118*	-13
Nc1nc(-c2ccccn2)nc(N)c1Cc1ccccc1F	-16	-5	-41	-41	79*	12
Nc1nc(-c2ccccn2)nc(N)c1Cc1c(F)cccc1Cl	-20	-23	-55	-20	0	-14
CC1(C(=O)N2CC3(CC(c4ccccc4)=NO3)C[C@H]2C(=O)NCC(N)=O)CC1 (stereo partly drawn)	-17	18	-29	-3	4	24
Cc1[nH]c2ccccc2c1C(=O)COC(=O)c1ccc2c(=O)n3c(nc2c1)CCC3	14	-40	8	19	93*	1
O=C(/C=C/c1ccccc1)Nc1ccc(Cl)cn1	x	29	x	x	-1	10
COc1cccc(N2CCN(C(=O)c3ccc(=O)oc3)CC2C)c1 (stereo not drawn)	0	4	-7	5	-5	40*
Clc1ccc(-n2nnnc2-c2cnc3ccc(Cl)cc3c2-c2ccccc2)cc1	38	6	-24	1	27	x
CCN1C[C@@H]2[C@@H]3C(=O)N(Cc4ccccc4)C(=O)[C@@H]3[C@](Cc3ccccc3)(C(=O)OC)N2C1=NCc1ccccc1	x	3	x	x	x	x
